Compound activity as filed in PubChem BioAssay.
Compounds with a hit are over-represented: about 7.3% of the library has one in this group of screens.
NPC1 prom act – NPC1 promoter activation; 320,000 tested, 2.4% active; Potency, µM (top dose mostly 9.22 µM), without a hit: at the highest dose activation, most hits filed as activators; Huh7 NPC1 promoter luciferase reporter, 24 h; further: % of control where 0% means no effect; nearly all actives have a fitted effect of over 60% in size
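Stable NPC1-promoter luciferase Huh7 line; cpd (DMSO) 24 h, 37 °C, 5% CO2; Amplite luciferase reagent 10 min RT; luminescence readout. qHTS format.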
Rab9 promoter act – Rab9 promoter activation; Potency, µM (series often up to 9.22 µM), without a hit: at the top dose activation, negative = inhibition, most hits filed as activators; AID 485297; Huh7 Rab9 promoter-luciferase reporter, luminescence, 24 h; 320,000 tested, 2.8% active; further: % of control where 0% means no effect; nearly all actives have a fitted effect of over 60% in size
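Promoter activation is measured as luciferase luminescence in Huh7 cells stably transfected with a Rab9 promoter–luciferase construct, following 24 h compound exposure at 37 °C and 10 min reagent incubation at ambient temperature.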
ELG1 genotoxic – genotoxicity induction in ELG1-luciferase HEK293T cells; HEK293T ELG1-luciferase reporter, luminescence, 16 h; Potency, µM (top dose mostly 46 µM), for the others: at the highest dose activity change, positive = activation, actives largely listed as activators; 330,000 tested, 1.3% active; further: % of control where 0% means no effect; nearly all actives have a fitted effect of over 60% in size
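HEK293T cells expressing luciferase-tagged ELG1 were treated with compound or DMSO for 16 hr at 37°C. Luciferase activity was then read after 30 min with ONE-Glo at room temperature; rising signal flags genetic stress.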
uPA surface inh – cell surface uPA generation inhibition; cell surface uPA generation assay, qHTS; AID 540303; 330,000 tested, 0.31% active; Potency, µM (doses to about 38.3 µM), inactives show top-dose activity change, negative = inhibition, actives largely listed as inhibitors; active means well fitted inhibition curve with a large enough effect; inconclusive means small, poorly fitted or top-dose-only effect; inactive means no such curve, though single readings can be large or run the other way; tested in mouse RAW 264.7 cells; further: on the % scale 0 is the no-effect control and ±100 the full control effect; nearly all actives have a fitted effect of over 55% in size
SMN2 splice up – increases expression of the SMN2 splice variant | HEK293 SMN2-luciferase splicing reporter, luminescence, 30-36 h | Potency, µM (titrated, usually from 46.1 µM), inactives show at the highest dose activity change, positive = activation, actives largely listed as activators | 210,000 tested, 2.8% active; further: % of control where 0% means no effect; nearly all actives have a fitted effect of over 55% in size
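qHTS luciferase splicing reporter: luminescence rises when SMN2 exon 7 is included in transfected HEK293 cells. Compound exposure lasted 30-36 h at 37C, with 4.5 mM final sodium butyrate as control, followed by a ONE-Glo read.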
FLuc counter – firefly luciferase modulation, counter-screen for miR-21 project. P08659. Potency, µM (titrated, usually from 57.5 µM), for inactives: at the top dose activity change, negative = inhibition, hits mostly inhibitors. 360,000 tested, 6.9% active. AID 588342. purified FLuc, Km substrates, luminescence inhibition;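 further: plate controls were vehicle for no effect and reference inhibitor for full effect; nearly all actives have a fitted effect of over 55% in size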
Target sequence (P08659 whole entry, looked up): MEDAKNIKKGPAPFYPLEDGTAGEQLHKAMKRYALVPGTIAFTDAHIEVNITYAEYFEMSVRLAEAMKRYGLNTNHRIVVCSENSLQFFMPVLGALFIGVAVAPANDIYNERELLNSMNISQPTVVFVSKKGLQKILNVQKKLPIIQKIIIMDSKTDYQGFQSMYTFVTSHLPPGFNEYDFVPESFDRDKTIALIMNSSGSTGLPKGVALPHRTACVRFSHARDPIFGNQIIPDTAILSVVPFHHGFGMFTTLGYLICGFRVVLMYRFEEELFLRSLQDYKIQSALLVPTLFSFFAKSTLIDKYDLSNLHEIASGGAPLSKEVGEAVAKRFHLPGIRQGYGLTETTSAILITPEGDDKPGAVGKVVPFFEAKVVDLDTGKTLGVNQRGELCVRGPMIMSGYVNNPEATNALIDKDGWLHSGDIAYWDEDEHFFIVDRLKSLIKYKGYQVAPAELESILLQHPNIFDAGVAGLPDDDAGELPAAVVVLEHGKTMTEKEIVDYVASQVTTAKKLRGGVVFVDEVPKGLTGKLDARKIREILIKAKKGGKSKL
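Biochemical qHTS of compounds, final roughly 60 µM downward over six points, against 10 nM purified firefly luciferase using Km concentrations of substrates (10 uM D-luciferin, 10 uM ATP) in Tris acetate pH 7.5 buffer; luminescence output.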
* hit, by the source's call; ? = inconclusive; / = not tested or not shown; [ ] = another dose, or the depositor's remark. Unless noted, the call rests on the fitted dose curve; in most records, active means well fitted curve in the direction sought with a large enough effect; inconclusive means small, poorly fitted or top-dose-only effect, or another doubt; inactive means no such curve, though single readings can be large; an effect the other way counts as inactive or inconclusive. Potency means the concentration at half of the fitted maximal effect.

SMILES	NPC1 prom act	Rab9 promoter act	ELG1 genotoxic	uPA surface inh	SMN2 splice up	FLuc counter
COC(=O)Cc1ccc(NC(=O)c2ccccc2Cl)cc1	1.9%	-2.4%	15.1%	-4.7%	22.8%	15.1µM*
COc1ccc(/C=C/C(=O)Nc2ccccc2C(=O)N2CCCC2)cc1	?	?	15.4%	-3.9%	7.5%	9.53µM*
COc1cc(NC(=O)c2ccccc2Cl)c(OC)cc1NC(=O)CN1CCCCC1	-1.1%	-0.9%	0.5%	5.4%	/	-7.0%
CCN1C(=O)c2ccccc2Sc2ccc(NC(=O)Nc3cc(C)cc(C)c3)cc21	/	/	/	/	/	2.9%
COc1ccc(-c2cccc(C(=O)Nc3cccc(C(=O)O)c3)c2)cc1	3.16µM*	3.16µM*	?	1.8%	14.1µM*	12µM*
CCc1ccccc1NC(=O)CSc1nc2c(oc3ccccc32)c(=O)n1C	/	/	/	/	-8.7%	1.2%
Cc1ccc2cc(C=O)c(N3CCOCC3)nc2c1C	-2.9%	21.9%	-0.3%	0.5%	/	?
Cc1ccc(Cl)cc1NC(=O)N1CCC2(CC1)Oc1ccccc1C(=O)N2Cc1ccccc1F	/	/	/	/	3.3%	-14.0%
COc1cc(OC)cc(C(=O)N[C@H](C(=O)OCC(=O)c2ccc(F)cc2)C(C)C)c1	-3.6%	2.0%	1.3%	2.7%	-1.2%	10.7µM*
O=c1oc2ccccc2cc1-c1cn2cc(Cc3ccc(F)cc3)sc2n1	/	/	/	/	16.0%	2.8%
O=C(O)c1cc(-c2ccc(/C=N/N3C(=O)C4C5C=CC(CC5)C4C3=O)o2)ccc1Cl (stereo not drawn)	0.9%	1.1%	3.4%	1.3%	/	19µM*
CCOC(=O)C(CC)Sc1ccc2nnc(CCNS(=O)(=O)c3ccc(C)cc3)n2n1 (stereo not drawn)	/	/	/	/	/	-2.2%
Cc1ccccc1C(=O)NCCOc1ccccc1Cl	0.631µM*	0.562µM*	5.8µM*	-6.3%	/	8.49µM*
CC(C)c1cc(-c2nc(-c3ccc(Br)cc3)no2)n[nH]1	/	/	/	/	/	13.5µM*
CCOc1ccc(NC(=O)c2ccc(N)cc2)cc1	?	?	?	?	?	9.53µM*
COc1ccccc1C(=O)OCc1cc(=O)n2nc(C3CCCCC3)sc2n1	/	/	/	/	/	4.7%
Cc1ccc(C(=O)NC2CC3CCCC(C2)N3C(=S)NCc2ccco2)cc1 (stereo not drawn)	-5.6%	-10.0%	2.9%	-2.4%	/	-6.5%
CCOc1ccc(/C=C/C(=O)NC2CCCCC2)cc1	18.7%	17.3%	6.7%	3.6%	/	?
Cc1cc(NCCCn2ccnc2)n2nc(C)c(-c3ccccc3)c2n1	29.2%	?	16.2%	/	8.7%	9.53µM*
CS(=O)(=O)Nc1cccc(-c2cncnc2NCc2cccs2)c1	/	/	/	/	-0.6%	/
C/C(=N\O)c1ccc(N2C(=O)C3CC=C(Cl)CC3C2=O)cc1 (stereo not drawn)	?	?	?	1.2%	?	10.7µM*
COc1ccc(C)cc1NC(=O)Nc1nnc(N2CCCCC2)s1	/	/	/	/	/	1.0%
COc1ccc(-c2cc(C(C)=O)c(C)n2CCC(=O)Nc2ccc(C)cc2Cl)cc1	/	/	/	/	/	-4.6%
COc1ccc(/C=N/Nc2nnc(Cc3ccccc3)c(=O)[nH]2)cc1	-0.5%	-1.3%	-0.8%	0.9%	/	0.6%
COc1cc(C(=O)/C=C/c2cccnc2)ccc1O	-3.7%	5.9%	-39.5%	-11.9%	/	19µM*
SMILES	NPC1 prom act	Rab9 promoter act	ELG1 genotoxic	uPA surface inh	SMN2 splice up	FLuc counter
Cc1ccccc1C(=O)NCCCc1ccccc1	24.4%	29.3%	10.8%	-3.5%	12.6µM*	?
Cc1cc(C(=O)CSc2n[nH]c(N)n2)c(C)n1-c1ccc(F)cc1	?	?	14.9%	/	-11.6%	19µM*
Cc1cc(C(=O)CSc2nnc(CCC(N)=O)n2C)c(C)n1C1CC1	-0.8%	-0.2%	1.3%	-0.5%	/	-12.5%
CC(C)(C)C1CCC(OC(=O)c2cncc(Br)c2)CC1 (stereo not drawn)	?	1.78µM*	?	3.5%	-38.2%	7.57µM*
CCOCC(=O)Nc1c(C(=O)Nc2ccccc2OC)oc2ccccc12	29.5%	?	10.1%	/	-11.1%	-17.8%
Cc1ccc(NC(=S)NC(=O)c2ccc(Br)o2)c(C)c1	?	2.82µM*	?	-2.7%	8.91µM*	9.53µM*
CNc1cccc2c1C(=O)c1ccccc1C2=O	27.6%	?	?	-0.1%	?	9.53µM*
COc1ccc2cc(C(=O)NCc3ccco3)c(=Nc3ccc(C(=O)O)cc3)oc2c1	7.3%	7.0%	13.8%	-12.9%	-33.9%	?
COc1cc(NC(=O)CSc2ncc(S(=O)(=O)c3ccc(Br)cc3)c(=O)[nH]2)cc(OC)c1	/	/	/	/	-9.3%	?
O=c1[nH]c(COc2ccc(Cl)cc2Cl)nc2ccccc12	2.51µM*	2.24µM*	9.2µM*	-2.8%	/	1.69µM*
Cc1cccc(NC(=O)C2C3C=CC(C4CC34)C2C(=O)O)c1 (stereo not drawn)	-1.2%	0.1%	6.5%	-5.3%	-29.2%	16.9µM*
O=S(=O)(Nn1c(O)c(C=C2N=c3ccccc3=N2)sc1=S)c1ccccc1	-2.2%	0.8%	-5.2%	-19.9%	/	15.1µM*
Cc1ccc(NC(=O)C(=O)NCCc2sc(-c3ccc(Cl)cc3)nc2C)cc1C	/	/	/	/	/	-7.1%
Cc1cc2sc(C)[n+](CCCOS(=O)(=O)O)c2cc1C	/	/	/	/	-6.0%[9.22 µM]	/
CC(=O)Nc1ccc(S(=O)(=O)NCCCN2CCN(Cc3ccccc3)CC2)cc1Cl	2.1%	0.0%	-1.0%	1.3%	/	-1.3%
O=S(=O)(NCCc1ccc(Cl)cc1)c1ccc(N2CCCCS2(=O)=O)cc1	/	/	/	/	/	-1.1%
CCOC(=O)CSc1nc2cc(OCC)ccc2cc1C#N	?	2.82µM*	8.2µM*	1.8%	22.4µM*	4.26µM*
Cc1ccc(NC(=O)CN2C(=O)C3(SCC(=O)N3c3cccc(Cl)c3)c3ccccc32)cc1C (stereo not drawn)	/	/	/	/	/	-11.8%
Nc1cccn2c(-c3ccc(Cl)cc3)cnc12	?	3.55µM*	?	2.6%	11.2µM*	2.69µM*
Cc1ccc(NC(=O)CN2CCCC2c2cccn2C)cc1C (stereo not drawn)	/	/	1.6%	-6.7%	/	/
CCOc1ccc(-c2nc(C(N)=O)c3c(n2)n(-c2ccc4c(c2)OCO4)c(=O)n3CC)cc1	/	/	/	/	2.0%	1.1%
COc1ccc(Cc2nc3ccccc3n2CC(=O)N/N=C/c2ccccc2)cc1OC	-1.6%	0.2%	-3.1%	-0.4%	-6.2%	-1.6%
